Cruzain inh Det – cruzain (T. cruzi) inhibition with detergent. P25779. purified cruzain, Z-FR-AMC fluorescence, 0.01% Triton. Potency, µM, usual class: inhibitors. 0.43% of 200,000 active; further: nearly all actives have a fitted effect of over 40% in size
Target sequence (P25779 123-467 limits assumed): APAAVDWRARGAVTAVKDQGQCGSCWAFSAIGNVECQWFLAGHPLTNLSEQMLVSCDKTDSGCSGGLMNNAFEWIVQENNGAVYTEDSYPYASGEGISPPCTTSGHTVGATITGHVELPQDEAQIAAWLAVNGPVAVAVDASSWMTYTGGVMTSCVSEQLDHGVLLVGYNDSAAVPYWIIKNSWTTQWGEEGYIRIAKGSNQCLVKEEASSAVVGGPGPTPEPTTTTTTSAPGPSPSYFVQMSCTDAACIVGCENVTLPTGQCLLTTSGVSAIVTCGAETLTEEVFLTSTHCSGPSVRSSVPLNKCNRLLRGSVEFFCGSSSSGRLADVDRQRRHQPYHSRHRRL
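Cruzain (1.5 nM) preincubated 15 min at RT with compound in 100 mM sodium acetate pH 5.5, 5 mM DTT, 0.01% Triton X-100. Reaction started with 2 uM Z-FR-AMC; AMC fluorescence (ex 360/em 450 nm) change over 60 s gave rate.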
NS1 function inh – inhibitors of influenza NS1 protein function | 0.4% of 270,000 active | Potency, µM (highest dose often 46.1 µM); calls by dose curve; further: actives are rising curves; nearly all actives have a fitted effect of over 50% in size
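Read-out: OD600 growth recovery of NS1-expressing budding yeast. Cells grown overnight at 30C in -URA glucose medium, washed, resuspended and diluted 1:100 in 2% galactose assay medium, pH 6.0. Same strain lacking NS1 served as positive control.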
Cruzain inh noDet – inhibitors of Trypanosoma cruzi cruzain without detergent | AID 1476 | Potency, µM, actives largely listed as inhibitors | purified cruzain, Z-FR-AMC fluorescence, no detergent | P25779 | 2.3% of 200,000 active; further: nearly all actives have a fitted effect of over 40% in size
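Detergent-free condition (0.00005% Triton X-100) in acetate buffer pH 5.5 with DTT. 1.5 nM enzyme and compound were pre-mixed 15 min, then 2 uM Z-FR-AMC substrate added; reaction progress from fluorescence change between first and third reads (60 s).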
Hits are given with their value; - = inactive; ? = inconclusive; . = not tested or not shown; ! = not active in a repeat. The entries come from a sample that favours hits as a whole. Unless noted, the call rests on the fitted dose curve; in most records, active means well fitted curve in the direction sought with a large enough effect; inconclusive means small, poorly fitted or top-dose-only effect, or another doubt; inactive means no such curve, though single readings can be large; an effect the other way counts as inactive or inconclusive.

SMILES | Cruzain inh Det | NS1 function inh | Cruzain inh noDet
Cc1nc(NCC2CC2)c2nnn(Cc3ccccc3)c2n1 | . | - | .
COCCn1c(-c2ccco2)nc2nc3ccccc3nc21 | 28.2µM | - | -
Cc1ccc(C)c(Nc2nn3c(=O)c4ccc(C(=O)NC5CCCCC5)cc4nc3s2)c1 | - | . | -
CCS(=O)(=O)n1nc(-c2ccc(OC)cc2)nc1N | . | - | .
CCCCn1c(O)c(/C=C2\C=NN=C2c2ccccc2)sc1=S | - | - | ?
COc1ccc(/C=c2\s/c(=C/C(=O)c3ccc(C)cc3)[nH]c2=O)c(OC)c1 | - | - | 25µM
Oc1ccc(C=Nc2cccc3ncccc23)c(O)c1 | - | - | -
O=C(CSc1nc(-c2ccco2)nc2cc(=O)[nH]n12)Nc1ccc(F)cc1 | - | . | ?
Cc1ccc(S(=O)(=O)Nc2cc3c(C(=O)OCc4ccccc4)c(C)oc3c3ccccc23)cc1 | - | . | 7.94µM
CCOC(=O)c1ccc(NC(=O)CC2S/C(=N/N=C/c3c[nH]c4ccccc34)NC2=O)cc1 (stereo not given) | - | - | ?
CN(C)c1ccc(CN(C(=O)c2cc3ccccc3oc2=O)C2CCS(=O)(=O)C2)cc1 (stereo not given) | . | - | .
Clc1ccc(Oc2ncnc3oc(-c4ccccc4)cc23)cc1 | - | - | 20µM
CCN1CC=C2C(C#N)=C(N)C(C#N)(C#N)C(CCc3ccccc3)C2C1 (stereo not given) | 14.1µM | - | 6.31µM
Cc1ccc(CNc2ncccc2-c2nc3cc(Cl)ccc3o2)cc1 | - | - | 10µM
O=C(c1ccoc1)N1CCC2(CC1)Oc1ccc(Cl)cc1C(=O)C21CC(c2ccc(Cl)cc2)=NO1 (stereo not given) | . | - | .
CC(=O)c1c(C)[nH]c(C(=O)NC2=NCCS2)c1C | - | - | -
CSc1ccc(/C=C(/NC(=O)c2ccc(C)cc2)C(=O)Nc2cccc(F)c2)cc1 | - | - | 20µM
Cc1ccc(C)n1-c1c(C(=O)NCCC(C)C)sc2ncccc12 | - | . | -
CO/N=C(\C(=O)N[C@@H]1C(=O)N2C(C(=O)O)=C(CSc3nc(=O)c(O)nn3C)CSC12)c1csc(N)n1 (stereo not given in full) | - | - | -
Cc1cc(NC(=O)COC(=O)c2cc3c(s2)CCC(C)C3)no1 (stereo not given) | - | - | 32µM
CC1CCN(c2nc3ccccc3nc2C(C#N)C(=O)NC2CCCCC2)CC1 (stereo not given) | - | - | 20µM
CCn1c(CCCCc2n[nH]c(=S)n2CC)n[nH]c1=S | . | - | .
O=C(Nc1ccccc1)N(CCc1nc2ccccc2[nH]1)C1CCCC1 | - | - | -
S=C(Nc1ccc2c(c1)Cc1ccccc1-2)Nc1ccc2c(c1)Cc1ccccc1-2 | - | - | -
O=C(CNC(=O)c1nc[nH]c1C(=O)N1CCN(c2ccccc2)CC1)OCc1ccccc1 | . | - | .
SMILES | Cruzain inh Det | NS1 function inh | Cruzain inh noDet
C/C(=N\NC(=O)c1ccc(C)cc1C)c1ccc2c(c1)Nc1ccccc1S2 | - | - | ?
NS(=O)(=O)c1ccc(NCc2cc(Cl)ccc2OCc2ccc(F)cc2)cc1 | - | - | -
COC(=O)c1c(NC(=O)c2ccc(C)c(S(=O)(=O)Nc3ccccc3C)c2)sc2c1CCCC2 | - | - | 7.9µM
Cc1cccc(NC(=O)c2cccc3c2-c2ccccc2C3=O)n1 | . | - | .
CCCC(=O)Oc1ccc(C2NC(=O)c3ccccc3O2)cc1 (stereo not given) | . | - | .
Cc1cccc(CSc2nc(N)c(C#N)c(-c3cccs3)c2C#N)c1 | - | - | 25µM
Cc1ccc(C)c(S(=O)(=O)c2cn(C)c3cc(F)c(F)cc3c2=O)c1 | - | . | -
CCOc1ccccc1CNC(=O)c1ccc2c(c1)nc1n2CCCCC1 | - | . | -
Cc1nnc(N/N=C/c2ccc(O)c([N+](=O)[O-])c2)[nH]c1=O | - | - | -
CCn1c(C(O)c2ccc(C)cc2)nc2ccccc21 (stereo not given) | - | - | -
Cc1ccc(S(=O)(=O)Oc2ccccc2/C=N/N=C(N)N)cc1 | . | - | .
CC(=O)c1cccc(NC(=O)c2ccc3c(c2)c(C)c(C)n3Cc2ccc(Cl)cc2)c1 | - | . | 6.3µM
CC(C)(C)c1ccc(O)c(O)c1 | - | . | -
CCOc1cc(/C=N/N=C(\N)c2nonc2N)cc(Br)c1OCc1cccc2ccccc12 | - | - | 6.31µM
CCc1c(C)n2nc(C)cc2[nH]c1=O | - | - | -
N#CC1(Cc2ccccc2)c2ccccc2C=CN1C(=O)c1ccccc1 (stereo not given) | - | - | -
O=C(COC(=O)/C=C/c1nc2ccccc2s1)Nc1cccc2ccccc12 | - | ? | 6.3µM
Cc1ccc(N2CCN(S(=O)(=O)c3ccc(F)c(C(=O)Nc4ccc(Cl)cc4Cl)c3)CC2C)cc1 (stereo not given) | - | . | -
CCC(C)C(=O)Nc1nnc(SCC(=O)N2C(C)CCCC2C)s1 (stereo not given) | . | - | .
COc1ccc(CNC(=O)/C(C#N)=C2\N=C(NC(=O)c3cccs3)c3ccccc32)cc1 | - | - | 25µM
O=C(Nc1cccc(Cl)c1Cl)c1ccc2c(c1)N(Cc1cccc(Cl)c1)C(=O)c1ccccc1S2(=O)=O | - | . | 4µM
Cc1ccccc1OCCn1c(CCNC(=O)C(C)C)nc2ccccc21 | - | - | -
O=C1C(=O)N(Cc2ccncc2)C(c2cccc(O)c2)/C1=C(\O)c1ccc2c(c1)OCCO2 (stereo not given) | . | - | .
